PubChem BioAssay (NCI)
About 83,000 compounds went through this panel and 20% of them were active in at least one assay; those are over-represented in the sample as a whole.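 The endpoint reported here, percent growth, reads 100 for growth as untreated, 0 for no net growth and -100 for all cells dead.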 Unmarked numbers belong to inactive results. Calls of active or inactive are those of the source. How the source made its calls: active means growth percent below 10; inactive means the rest.

Test system: MDA-MB-468 breast
Assay: NCI-60 one-dose screen, 48 h (100 = growth as untreated, 0 = no growth, -100 = all killed)
Conditions: 10 µM unless noted

| Structure (SMILES) | growth |
| --- | --- |
| COc1ccc(CC(C)=C(c2ccc(OCCN(C)C)cc2)c2ccc(OCCN(C)C)cc2)cc1 | 68.3% |
| COc1cccc2nc(Nc3ccc(NC(=O)c4ccc5ncccc5c4)cc3)ccc12 | 88.9% |
| O=C1C(=O)c2ccccc2C(O)=C1CCCc1ccc(Oc2ccccc2)cc1 | 44.7% |
| O=C(Cc1ccc(/C=C/C(=O)c2nccs2)cc1)Nc1ccccc1 | 91.7% |
| CCCCCCN(CCCCCC)CCC(=O)Nc1ccc(S(=O)(=O)c2ccc(NC(=O)CCN(CCCCCC)CCCCCC)cc2)cc1 | 92.9% |
| OC(c1cc(-c2ccccc2)nc2ccc(Cl)cc12)C1CCCCN1 (stereo unspecified) | -17.1% (active) |
| COCCOC(=O)c1ccc(C(C)C)cc1 | 106% |
| CC1(C)C=CC[C@]2(C)[C@H]3CC[C@@H]4[C@H]5[C@H](C(=O)/C=C/c6cccnc6)CC[C@]5(CO)CC[C@@]4(C)[C@]3(C)CC[C@@H]12 | -60.7% (active) |
| CN1CCN(Cc2ccc(NC(=O)c3cc(C#Cc4cnc(N)c5ncccc45)n(C)n3)cc2C(F)(F)F)CC1 | 104% |
| O=S(=O)(Nc1ccc(Br)c(Cl)c1)c1ccc(-c2cnc(C3CC3)o2)cc1 | -23.9% (active) |
| COc1ccc(/C=N/NC(=O)c2[nH]c3ccc(Br)cc3c2-c2ccccc2)o1 | 13% |
| CCOc1ccc(S(=O)(=O)Nc2ccc3c(c2)N(S(=O)(=O)CC)CCC3)cc1 | 85.4% |
| Cc1ccc(-c2cc(-c3ccc(N(C)C)cc3)n3c(n2)nc2ccccc23)cc1 | -0.434% (active) |
| O=Nc1ccc(O)c2ccccc12 | 11.7% |
| CC(=O)Nc1ccc(C(=O)/C=C/c2ccc(N(C)C)cc2)cc1 | 95.6% |
| CC/C(=C(/c1ccc(Cl)cc1)c1ccc(OCCCN(C)C)cc1)c1ccc(OC)cc1 | 51.7% |
| OCCCCCCNc1ncnc2cc(Cl)ccc12 | 74.1% |
| COc1cc(Nc2ccnc(N3CCN(c4ccnc5cc(Cl)ccc45)CC3)n2)cc(OC)c1 | -0.859% (active) |

| Structure (SMILES) | growth |
| --- | --- |
| COc1cc(/C=C/C(=O)CC(=O)/C=C/c2cc(Br)c(OC)c(OC)c2)cc(Br)c1OC | 97.2% |
| O=C(CSc1nccc(Nc2ccc(S(=O)(=O)Nc3nccs3)cc2)n1)c1ccc(F)cc1 | 98.6% |
| O=C(CCl)Nc1ccc(Cc2ccc(NC(=O)CCl)cc2)cc1 | -36.8% (active) |
| COc1cc(-c2csc(NC(=O)c3ccc(N4CCOCC4)c(C(F)(F)F)c3)n2)cc(OC)c1OC | 27.2% |
| NC(=O)c1ccc(-c2c3ccccc3cc3c2ccc2ccccc23)cc1 | -11.3% (active) |
| O=c1c2sc3ncc(Cl)cc3c2nnn1-c1cccc(Cl)c1 | 97.3% |
| S=C1CCCC(=S)N1 | 100% |
| COc1cc2c(cc1OC)C(Sc1ccc(SC)cc1)c1c(nc(N)c(C#N)c1N)O2 (stereo unspecified) | -47.1% (active) |
| CO[C@H](C(=O)[C@@H](O)[C@@H](C)O)[C@@H]1Cc2cc3cc(O[C@H]4C[C@@H](O[C@H]5C[C@@H](O)[C@H](O)C(C)O5)[C@H](O)C(C)O4)c(C)c(O)c3c(O)c2C(=O)[C@H]1O[C@H]1C[C@@H](O[C@H]2C[C@@H](O[C@H]3C[C@@H](OC)[C@H](O)C(C)O3)[C@@H](O)C(C)O2)C(O)(O)C(C)O1 (stereo partly specified) | -30.2% (active) |
| CCCCC(O)(c1ccc(Cl)cc1)C(CN1CCOCC1)c1ccc(Cl)cc1 (stereo unspecified) | 24.7% |
| COc1ccc(-c2cc(-c3cccc4ccccc34)n3c(n2)nc2ccccc23)cc1 | 52.4% |
| COC(=O)c1[nH]nc2c1C1(C(=O)c3cccc4cccc1c34)C(C#N)=C(N)O2 (stereo unspecified) | 86.3% |
| COc1ccc(C2NC(=O)C(C#N)c3c2sc2c(F)cccc32)c(OC)c1 (stereo unspecified) | 24.3% |
| CC(=O)Oc1csc(N(C(C)=O)c2cccc(C(F)(F)F)c2)n1 | 92.1% |
| O=C(NCCNc1nccc(-n2ccc3cccnc32)n1)c1ccc(C(F)(F)F)cc1 | 110% |
| O=[N+]([O-])c1cc(Br)cc2c1[nH]c1ccc(Br)cc12 | 70.3% |
| Cc1ccc(C(=NN=C(N)N)c2ccc(C)cc2)cc1 | -42.5% (active) |
| CCC(C)(C)C(=O)O[C@H]1C[C@@H](C)C=C2C=C[C@H](C)[C@H](CC[C@@H]3CC=CC(=O)O3)[C@H]21 | 52.1% |
